FLuc modulator: counter-screen for miR-21 project: firefly luciferase inhibitors or activators; P08659; purified FLuc, Km substrates, luminescence inhibition; Potency, µM (doses to about 57.5 µM), for inactives: at the highest dose activity change, negative = inhibition, most hits filed as inhibitors; hit rate 6.9% among 360,000; AID 588342;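 further: plate controls were vehicle for no effect and reference inhibitor for full effect; nearly all actives have a fitted effect of over 55% in size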
Target sequence (P08659 whole entry, looked up): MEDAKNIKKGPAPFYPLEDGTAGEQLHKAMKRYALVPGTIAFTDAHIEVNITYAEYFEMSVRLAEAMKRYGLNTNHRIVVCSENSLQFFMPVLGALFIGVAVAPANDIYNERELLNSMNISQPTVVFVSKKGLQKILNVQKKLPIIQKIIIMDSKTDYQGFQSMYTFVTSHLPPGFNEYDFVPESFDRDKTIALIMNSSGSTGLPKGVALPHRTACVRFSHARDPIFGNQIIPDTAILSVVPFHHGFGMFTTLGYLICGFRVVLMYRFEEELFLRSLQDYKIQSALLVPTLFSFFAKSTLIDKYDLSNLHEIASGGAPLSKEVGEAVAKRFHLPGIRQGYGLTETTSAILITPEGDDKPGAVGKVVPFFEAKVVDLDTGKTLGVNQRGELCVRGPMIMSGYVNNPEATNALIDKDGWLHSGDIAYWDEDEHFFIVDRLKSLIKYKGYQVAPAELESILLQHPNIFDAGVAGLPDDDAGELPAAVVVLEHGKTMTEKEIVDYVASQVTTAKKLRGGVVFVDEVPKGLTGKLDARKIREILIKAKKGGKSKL
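Purified P. pyralis luciferase, 10 nM final, with Km-level 10 uM D-luciferin and 10 uM ATP in 50 mM Tris acetate pH 7.5, 10 mM Mg acetate, 0.01% Tween-20, 0.05% BSA; 6-point qHTS titration about 60 µM downward; luminescence read.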
Rab9 promoter act: Rab9 promoter activation; Huh7 Rab9 promoter-luciferase reporter, luminescence, 24 h; Potency, µM (series often up to 9.22 µM), inactives show top-dose activation, negative = inhibition, hits mostly activators; hit rate 2.8% among 320,000; further: % of control where 0% means no effect; nearly all actives have a fitted effect of over 60% in size
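Steps: seed 1500 Huh7 Rab9-luc cells per well, rest 2 h at 37 °C; add compound in DMSO; incubate 24 h; add luciferase reagent, 10 min ambient; read luminescence.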
KinaseGlo FLuc: blocks Kinase-Glo luciferase, a counter-screen artifact. Q27757. Kinase-Glo luciferase, ATP luminescence, 8 min. Potency, µM (highest dose often 38.3 µM), without a hit: at the top dose activity change, negative = inhibition, actives largely listed as inhibitors. hit rate 0.28% among 200,000. AID 1379; further: on the % scale 0 is the no-effect control and ±100 the full control effect; nearly all actives have a fitted effect of over 60% in size
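Luminescence was the read-out, taken after 8-minute incubation at ambient temperature. Luciferase turned over luciferin with 10 uM ATP in imidazole pH 7.2 buffer containing KCl, MgCl2, Tween 20 and BSA.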
ELG1 genotoxic: inducers of genotoxicity in HEK293T ELG1-luciferase cells; Potency, µM (doses to about 46 µM), for the others: at the highest dose activity change, positive = activation, hits mostly activators; HEK293T ELG1-luciferase reporter, luminescence, 16 h; hit rate 1.3% among 330,000; further: % of control where 0% means no effect; nearly all actives have a fitted effect of over 60% in size
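After overnight (16 hr) compound treatment at 37 °C, ELG1-luciferase HEK293T cells were lysed with ONE-Glo; luminescence quantified 30 min later at room temperature.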
SMN2 splice up: SMN2 splice variant enhancement. HEK293 SMN2-luciferase splicing reporter, luminescence, 30-36 h. Potency, µM (top dose mostly 46.1 µM), for the others: at the top dose activity change, positive = activation, most hits filed as activators. hit rate 2.8% among 210,000. AID 1458; further: % of control where 0% means no effect; nearly all actives have a fitted effect of over 55% in size
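HEK293 cells carry an SMN2 minigene-luciferase reporter in which exon 7 inclusion puts luciferase in frame. Cells were seeded at 2000 cells/well, attached for 10-12 hours, then exposed to compounds for 30-36 hours at 37C before ONE-Glo luminescence.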
NPC1 promoter act: activators of NPC1 promoter | Potency, µM (doses to about 9.22 µM), for inactives: at the top dose activation, hits mostly activators | Huh7 NPC1 promoter luciferase reporter, 24 h | hit rate 2.4% among 320,000; further: % of control where 0% means no effect; nearly all actives have a fitted effect of over 60% in size
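Stable NPC1-promoter luciferase Huh7 line; cpd (DMSO) 24 h, 37 °C, 5% CO2; Amplite luciferase reagent 10 min RT; luminescence readout. qHTS format.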
The depositor's hits bear a star; ? = inconclusive; nt = no result given. Only some compounds are listed: those with a hit (about 7.3% of all), similar ones and a draw of the others. The call rests on the fitted dose curve; in most records, active means well fitted curve in the direction sought with a large enough effect; inconclusive means small, poorly fitted or top-dose-only effect, or another doubt; inactive means no such curve, though single readings can be large; an effect the other way counts as inactive or inconclusive. Potency means the concentration at half of the fitted maximal effect.

SMILES | FLuc modulator | Rab9 promoter act | KinaseGlo FLuc | ELG1 genotoxic | SMN2 splice up | NPC1 promoter act
CC(C)(C)C1=CC(=O)C(=O)C(C(C)(C)C)=C1 | 7.6µM* | -17% | -3% | -5% | -110% | -16%
COc1ccc(/C(N)=N/OC(=O)c2ccc(C)c([N+](=O)[O-])c2)cc1OC | ? | 14% | 0% | ? | -7% | 10%
C#CCSc1nnc(-c2ccc(C)cc2)o1 | 7.6µM* | 2.2µM* | -4% | 23µM* | 13µM* | 3.5µM*
CCOC(=O)C1C(=O)CC(C)(O)C(C(=O)OCC)C1c1ccccc1 (stereo unspecified) | -1% | 0% | 3% | 1% | 26% | -12%
CSc1ccc(C2N=C(c3ccccc3)NO2)cc1 (stereo unspecified) | 8.5µM* | 1.8µM* | nt | ? | nt | 1.3µM*
O=C(c1cnccn1)N1CCC2(CCCN(c3ccccc3)C2)CC1 | nt | nt | 1% | nt | -13% | nt
CN1/C(=C\C(=O)c2cccc([N+](=O)[O-])c2)Sc2ccccc21 | 1.3µM* | 2µM* | nt | 9.2µM* | nt | 1.3µM*
O=C(O)Cc1ccc(NC(=O)c2cccc(NC(=O)c3ccco3)c2)cc1 | 17µM* | -2% | nt | 4% | nt | -3%
Cn1/c(=N/NC(=O)c2ccccc2Br)sc2ccccc21 | 15µM* | 4µM* | -5% | ? | ? | ?
COc1ccc([C@H]2Cc3cccc(O)c3C(=O)O2)cc1O | -25% | 19% | nt | 10% | nt | 27%
COc1ccccc1Cn1c(/C=C/c2ccccc2)nc2ccccc21 | 3µM* | ? | -22% | 16% | ? | 18%
COC(=O)c1ccc(NC(=O)Nc2ccc(F)c(Cl)c2)cc1 | 27µM* | 29% | -1% | 8% | -16% | 14%
COc1ccc(NC(=O)OC(C)C)cc1 | 12µM* | 2.2µM* | -17% | ? | 11µM* | 2µM*
Cc1ccc2nc(NC(=O)COC(=O)c3ccncc3)sc2c1 | 8.5µM* | ? | 9% | ? | ? | ?
CCN(CC)CCN(C(=O)c1ccc2c(c1)OCCO2)c1nc2cc3c(cc2s1)OCO3 | -1% | 3% | nt | -9% | nt | -4%
O=C(CCN1C(=O)/C(=C/c2ccccc2)SC1=S)Nc1cccnc1 | -10% | 3% | nt | -1% | nt | 0%
Cc1ccccc1COc1ccc(-c2nnn(CC(=O)O)n2)cc1 | 17µM* | -1% | nt | 3% | nt | -10%
COCCn1c(C)cc(O)c(C(c2ccccc2)N2CCN(c3ccccc3F)CC2)c1=O (stereo unspecified) | 3% | nt | nt | nt | nt | nt
CC1=NN(c2ccccc2)C(=O)/C1=C/c1cc(C)n(C2CC2)c1C | 2.4µM* | 14% | -1% | 8% | 7% | 11%
O=C(CCc1ccccc1Cl)Nc1cccc(S(=O)(=O)N2CCCC2)c1 | 4% | 11% | nt | -8% | nt | -6%
Cn1nccc1C(=O)OCC(=O)Nc1nc(-c2ccccc2)cs1 | ? | 11% | 14% | ? | 10% | 11%
COc1ccc(-c2[nH]n(-c3ccc([N+](=O)[O-])cc3)c(=O)c2C=NCc2ccc(F)cc2)cc1 | 0% | -3% | 1% | 2% | 2% | -1%
CC(=O)Nc1ccc(-c2csc(Nc3cccc(C)n3)n2)cc1 | 9.5µM* | 1.6µM* | -2% | 16% | nt | 1.8µM*
O=C(COC(=O)c1c(F)cccc1F)NCc1cccs1 | nt | nt | nt | 13% | nt | nt
CCOc1ccc(C(CC(=O)O)NC(=O)COc2ccc3ccccc3c2)cc1OC (stereo unspecified) | -6% | -4% | nt | 0% | nt | -4%
SMILES | FLuc modulator | Rab9 promoter act | KinaseGlo FLuc | ELG1 genotoxic | SMN2 splice up | NPC1 promoter act
Cc1cccc(OCC(=O)Nc2ccc3c(c2)OCCO3)c1 | 6µM* | 3.2µM* | 1% | 6.5µM* | 10% | ?
O=C(NCC(=O)N1CCN(C(=O)c2ccco2)CC1)c1ccccc1 | -1% | -1% | nt | 7% | nt | 1%
COc1ccc(-c2noc(CC(=O)N(C)c3ccccc3F)n2)cc1 | 3% | nt | nt | nt | nt | nt
CCn1c(=O)c2cc(C(=O)Nc3ccccc3OC)sc2c2ccccc21 | -10% | -3% | nt | -5% | nt | -3%
CCCc1[nH]c2ccc(C#N)cc2c1CCC | -1% | 0% | nt | 1% | nt | 0%
Cc1cccc(N2CCc3c2nc2ccc(Br)cc2c3N)c1 | 8.5µM* | 3% | -2% | -6% | -9% | -1%
O=C(CSCc1ccc(Cl)cc1)Nc1cc([N+](=O)[O-])ccc1O | -15% | 0% | 3% | -14% | -29% | 0%
Cc1nc(C)c(C(=O)Nc2nc3c(C)cccc3s2)o1 | ? | 2% | nt | 0% | nt | 0%
CCCCN(CC)C(=O)c1cc2cc3ccc(OC)cc3nc2o1 | 15µM* | ? | -2% | 4% | -5% | ?
CCOc1ccc2ccccc2c1/C=N\NC(=O)c1ccc([N+](=O)[O-])cc1 | 9.5µM* | -1% | nt | 3% | nt | 0%
O=C(/C=C/c1ccccc1[N+](=O)[O-])Oc1ccccc1 | 6.7µM* | -1% | nt | 0% | nt | -6%
C(=Nc1cccc2c(N=Cc3ccco3)cccc12)c1ccco1 | -11% | 12% | -3% | -2% | 3% | 7%
COc1ccc(NC(=O)c2ccc3snnc3c2)cc1 | 9.5µM* | 2.8µM* | 1% | ? | 13µM* | ?
O=C(Nc1ccc(Cl)cc1)N1CCc2ccccc2C1 | ? | 3% | -2% | -4% | nt | -1%
COc1ccccc1/C=C/C(=O)c1c2c(c(C)[nH]c1=O)CCCC2 | -7% | -30% | 1% | -5% | -54% | 0%
COc1nccnc1NS(=O)(=O)c1ccc(NC(=S)NC(=O)c2ccccc2F)cc1 | 1% | -3% | -19% | 1% | 5% | 0%
CC(=O)c1ccc(-c2nnc(CCC(=O)N3CCCC(C(=O)CC(C)C)C3)o2)s1 (stereo unspecified) | 19µM* | 3.5µM* | nt | ? | nt | 4.5µM*
COc1cccc(NC(=O)COC(=O)C2CCN(S(=O)(=O)c3cccs3)CC2)c1 | -7% | 3% | 4% | -1% | 28% | -1%
CC(C)(C)c1ccc(OCC(=O)N2CCCCCC2)c(Br)c1 | 15µM* | ? | 0% | ? | 13µM* | ?
CC(=O)Nc1ccc(NC(=O)c2cc(-c3ccc4c(c3)OCCO4)on2)cc1 | 0.34µM* | nt | nt | nt | nt | nt
COc1ccc(Cn2nnnc2C(c2ccccc2)N2CCN(C3CCCC3)CC2)cc1 (stereo unspecified) | -1% | -5% | -3% | -6% | -9% | 4%
Cc1cc2nc(-c3ccc(SCc4ccc(C#N)cc4)nc3)[nH]c2cc1C | 5.4µM* | -3% | -1% | 1% | -26% | -3%

Screens deposited in PubChem BioAssay by National Center for Advancing Translational Sciences (NCATS).
